TDP1 cell noCPT – qHTS for Inhibitors of human tyrosyl-DNA phosphodiesterase 1 (TDP1): qHTS in cells in absence of CPT | Potency, µM (doses to about 46.2 µM), without a hit: top-dose activity change, negative = growth inhibition, usual class: inhibitors | DT40 Tdp1-/- hTDP1 cells, no CPT, ATP luminescence, 48 h | actives 15% (n = 420,000) | AID 686978, 2013; also: % is scaled to controls: 0 for no effect and ±100 for the full control effect; nearly all actives have a fitted effect of over 55% in size
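Compound effects on proliferation are scored in DT40 Tdp1-/-;hTDP1 cells in the absence of CPT. ATP levels (CellTiter-Glo luminescence) are recorded after a ≥48 hr, 37 °C incubation.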
TDP1 inh – inhibitors of human tyrosyl-DNA phosphodiesterase TDP1; Q9NUW8; recombinant TDP1, AlphaScreen DNA substrate cleavage; Potency, µM (series often up to 130 µM), for inactives: top-dose activity change, negative = inhibition, most hits filed as inhibitors; actives 0.28% (n = 350,000); also: % is scaled to controls: 0 for no effect and ±100 for the full control effect; nearly all actives have a fitted effect of over 40% in size
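AlphaScreen read-out: signal falls as enzyme removes the 3' tyrosine-FITC from a 5'-biotinylated DNA oligo (15 nM, 5 min, RT). Enzyme was E. coli-made recombinant Tdp1 at 1 nM, exposed to compound for 15 min beforehand; beads 10 ug/ml, 10 min.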
DT40 TDP1 CPT – growth inhibition of DT40 Tdp1-/-;hTDP1 cells with camptothecin (screen for TDP1 inhibitors); actives 12% (n = 420,000); chicken DT40 Tdp1-/-;hTDP1 cells + 20 nM CPT, ATP luminescence, 48 h; Potency, µM (highest dose often 46.2 µM), for the others: top-dose activity change, negative = growth inhibition, usual class: inhibitors; also: % is scaled to controls: 0 for no effect and ±100 for the full control effect; nearly all actives have a fitted effect of over 55% in size
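Chicken DT40 Tdp1-/- cells complemented with human TDP1, 400 cells/well, exposed to compounds plus 20 nM camptothecin for at least 48 h at 37 C; viability read as ATP content by CellTiter-Glo luminescence.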
ClpP mod – qHTS Assay for Activators of ClpP; AID 651965, 2013; actives 1.9% (n = 340,000); Potency, µM (doses to about 57.5 µM), without a hit: at the highest dose activity change, negative = active; ATP-dependent Clp protease proteolytic subunit (Bacillus subtilis (strain 168)), P80244; purified B. subtilis ClpP, FRET peptide cleavage, 20 min; active = well fitted falling curve with a large enough effect; inconclusive = small, poorly fitted or top-dose-only effect; inactive = no such curve, though single readings can be large or run the other way; also: the source files actives as falling curves though it sought activators and does not explain the sign; nearly all actives have a fitted effect of over 65% in size
Target sequence (P80244 whole entry, looked up): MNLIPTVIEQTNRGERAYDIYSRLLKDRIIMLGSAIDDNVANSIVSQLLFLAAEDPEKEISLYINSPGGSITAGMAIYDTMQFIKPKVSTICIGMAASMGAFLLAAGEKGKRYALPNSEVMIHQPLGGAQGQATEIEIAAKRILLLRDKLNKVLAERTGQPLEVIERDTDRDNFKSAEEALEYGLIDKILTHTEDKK
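ClpP 10 microg/mL final, pH 8 Tris/KCl buffer with BSA, glycerol, Tween-20; compound pinned in; FRET-FV substrate; RT 20 min; Ex320/Em430; ΔFRET vs ADEP 5.8 microM, DMSO, no enzyme.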
Starred values were filed as active, the others as inactive; ? = inconclusive; / = no result shown; [ ] = another dose, or the depositor's remark. The list is not random: actives were taken first. Their share in the collection is about 17%. Unless noted, calls follow the shape of the dose curve; as a rule, active = well fitted curve in the direction sought with a large enough effect; inconclusive = small, poorly fitted or top-dose-only effect, or another doubt; inactive = no such curve, though single readings can be large; an effect the other way counts as inactive or inconclusive. Potency is read from the fitted curve at half-maximal effect.

SMILES	TDP1 cell noCPT	TDP1 inh	DT40 TDP1 CPT	ClpP mod
c1ccc2c(N3CCCCCC3)nc(CN3CCCCC3c3nccs3)nc2c1 (stereo not drawn)	?	/	-4%[9.04 µM]	/
CC12CCC(C(=O)N(NC(=O)c3cc(Cl)ccc3O)C1=O)C2(C)C (stereo not drawn)	-14%	7%	-18%	?
COc1cc(CCC(=O)Nc2cc(C)cc(C)c2)cc(OC)c1OC	16µM*	3%	-25%	/
COC(=O)C1CCN(Cc2ccc3c(c2)CN(C(=O)c2cc4ccccc4n2C)CCO3)CC1	?	/	12%[9.04 µM]	/
O=C1Nc2c(c(=O)[nH]c(=O)n2-c2ccccc2)C1(NS(=O)(=O)c1ccc(Cl)cc1)C(F)(F)F (stereo not drawn)	4%	3%	2%	-2%
O=C(NCc1ccco1)C1CC(c2ccc(C(F)(F)F)cc2)=NO1 (stereo not drawn)	12µM*	/	13µM*	-1%
CCOC(=O)C1(Cc2ccc(OC)cc2)CCN(C(=O)c2sc(C)nc2C)CC1	23µM*	0%	26µM*	0%
Cc1ccc(OCCCCN2CCCCC2)c(C)c1	2%	/	7%	-1%
CS(=O)(=O)N1CCC(C(=O)Nc2cc(Cl)cc(Cl)c2)CC1	?	4%	-17%	/
CCCCCc1c(-c2ccc(F)cc2F)ncn1CCc1ccccc1OC	21µM*	/	?	-1%
CCOC(=O)c1ccc(NC(=O)Cc2ccc(-n3c(CC)nc4cccnc43)cc2)cc1	26µM*	6%	18µM*	-1%
C#CCOCCOCCOCCNc1nc(N2CCN(C(=O)CCCCCCCCCCNC(=O)Cn3cc(C[C@@H](C)O)nn3)CC2)nc(N2CCN(C(=O)CCCCCCCCCCNC(=O)Cn3cc(C[C@@H](C)O)nn3)CC2)n1	9.2µM*	0%	6.5µM*	-1%
Cc1ccc2nc(-c3ccc(NC(=S)NC(=O)C(C)C)cc3)sc2c1	-13%	-3%	-11%	53%
COc1ccc2c(c1)C(c1ccc3c(c1)OCO3)CC(=O)O2 (stereo not drawn)	/	6%	/	/
COc1ccccc1N1CCN(C(=O)C(C)N(c2ccc(C)cc2)S(C)(=O)=O)CC1 (stereo not drawn)	?	2%	?	-1%
Cc1ccccc1OCC(=O)OCC(=O)NC1CCCCCC1	2%	1%	-13%	0%
Cc1nc2cc(-c3ccccc3)nn2c(C)c1CCC(=O)N1CCN(c2ccccc2)CC1	?	6%	-27%	-8%
Cc1nnc(N2CCN(c3ccccc3)CC2)[nH]c1=O	5.8µM*	2%	5.2µM*	0%
COCC(C)NC(=O)c1ccc2nc(-c3ccccc3)c(-c3ccccc3)nc2c1 (stereo not drawn)	21µM*	-4%	?	23%
COC(=O)[C@@]12CCCN1[C@H](c1ccc(-c3cccc(Cl)c3)cc1)[C@H]1C(=O)N(C)C(=O)[C@H]12	9.2µM*	4%	23µM*	0%
CCc1ccccc1NC(=O)CCc1c(C)nc2cc(-c3ccccc3)nn2c1C	18µM*	3%	?	4%
Fc1ccc(/C=N/c2c(-c3ccc(F)cc3)nc3n2CCS3)cc1	-26%	5%	-21%	2%
C#CCOCCOCCOCCNc1nc(N2CCN(C(=O)CCCCCCCCCCNC(=O)Cn3cc(C[C@@H](C)O)nn3)CC2)nc(N2CCN(C(=O)CCCCCCCCCCNC(=O)[C@H](CCCCN)n3cc(C[C@@H](C)CC)nn3)CC2)n1	21µM*	/	16µM*	2%
O=C(O)c1cccc(Nc2nc(-c3ccccc3)nc3ccccc23)c1	-21%	/	7%	0%
Cc1cc2c(cc1C)-c1nnnn1C(N1CCCC1)C(=O)N2 (stereo not drawn)	?	/	?	1%
SMILES	TDP1 cell noCPT	TDP1 inh	DT40 TDP1 CPT	ClpP mod
O=C1/C(=C/c2cccc(Cl)c2)SC(=S)N1CCC(=O)N1CCCCC1CCO (stereo not drawn)	?	8%	?	1%
COC(=O)c1ccccc1NC(=O)CCC(=O)N1CC(C)Sc2ccccc21 (stereo not drawn)	15µM*	-5%	16µM*	-11%
CCOc1ccc(/C=N/NC(=O)c2ccccc2NC(=O)c2ccc(OC)cc2)cc1	?	3%	?	28µM*
COc1ccc(C(=O)N/N=C\c2ccc(OC)c(COc3ccccc3Br)c2)c(OC)c1	?	5%[56.1 µM]	23µM*	-21%
O=[N+]([O-])c1nn(-c2ccc3c(c2)OCCO3)n(O)c1=NC1CCCC1	?	-2%	18µM*	-4%
O=C(NCCc1ccc(Cl)cc1)C(=O)NCC(c1ccco1)S(=O)(=O)c1cccs1 (stereo not drawn)	?	0%	18µM*	0%
COc1ccc(N(C2=NCCCS2)S(=O)(=O)c2ccc(C(C)(C)C)cc2)cc1	?	-4%	-20%	/
COc1c(OC(C)=O)ccc(/C=C/c2ccc3cccc(OCc4ccccc4)c3n2)c1[N+](=O)[O-]	15µM*	8%	15µM*	1%
Cc1ccc(C)c(N2CCN(S(=O)(=O)c3cc(C(=O)Nc4cc(Cl)cc(Cl)c4)ccc3F)CC2)c1	16µM*	10%	12µM*	5%
CCC(=O)Nc1ccc(SC#N)cc1C	5µM*	1%	6.5µM*	-2%
CC(C)(C)c1ccc(C(=O)Nc2ccc(-c3nc4ccccc4o3)c(O)c2)cc1	-17%	-7%[12.3 µM]	5%	-2%
CCN(CC)c1ccc(NC(=O)CNCc2ccccc2Cl)c(C)c1	-7%	/	?	-3%
CC[C@H](C)[C@H](NC(=O)[C@H](CCCN=C(N)N)NC(=O)[C@H](CCCN=C(N)N)NC(=O)[C@H](CC(C)C)NC(=O)[C@H](Cc1ccccc1)NC(=O)CNC(=O)CN)C(=O)N[C@@H](CCCN=C(N)N)C(=O)N1CCC[C@H]1C(=O)N[C@@H](CCCCN)C(=O)N[C@@H](CC(C)C)C(=O)N[C@@H](CCCCN)C(=O)O	-8%[4.12 µM]	10%	2%[4.12 µM]	/
O=C(NNC(=S)NC(=O)c1cccs1)c1ccc(O)cc1	?	11%	23µM*	0%
CC(C)n1c(NCc2cc(Cl)ccc2O)nc2ccccc21	18µM*	2%	?	0%
CCOC(=O)N1CCN(C(=O)COc2ccc3c(c2)C(=O)CC(C)(C)O3)CC1	0%	3%	-18%	4%
CC(=O)Nc1ccc(C(=O)OCC(=O)NC2CCCCCC2)cc1	-14%	/	3%	0%
COc1ccc2nc(N/C(N)=N/C(=S)Nc3c(C)cccc3C)nc(C)c2c1	21µM*	8%	16µM*	4%
COc1ccc(C(=O)NCc2ccc3c(c2)CCN3C(=O)c2ccc(C)cc2)cc1	?	7%	?	1%
COc1ccc(C(=O)C2CCCN(Cc3cccn3-c3ccc(Cl)cn3)C2)c(OC)c1 (stereo not drawn)	21µM*	-5%	13µM*	/
Cc1cccc(N2C(=O)C=CC2=O)c1	4.6µM*	/	2.6µM*	/
COC(=O)c1cn(CC(=O)N2CCCCCC2)c2ccccc12	3%	1%	-1%	-1%
Cc1ccc2nc(-c3ccc(NC(=O)C4CCCO4)cc3)[nH]c2c1 (stereo not drawn)	?	4%	?	32µM*
CC(=O)N1CCCC(c2cc(C(=O)Nc3ccccc3)no2)C1 (stereo not drawn)	?	/	-25%	-1%
CC(C)(C)c1ccc(CCC2OCC(C[N+]3(C)CCOCC3)O2)cc1 (stereo not drawn)	2.1µM*	4%	1.8µM*	/

Source: PubChem
